Counter-ions that a name gives are not always drawn.
Tests used:
Settings in all cases: treatment time: 24 h
A549-ACTB-RAB5A [1] = assay: lowest phenotypically active concentration; higher = less potent
Summary of the method: (§1)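 Each of fifteen gene-edited A549, HepG2 and WPMY1 reporter lines, marked with BFP for segmentation and GFP and RFP/FusionRed, was treated in four wells at 0.3, 1, 3 or 9 µM for 24 h prior to live imaging. Normalisation of per-well live-cell features used solvent control wells. Deviation needed ≥3 of 4 wells beyond the 95th percentile of control Euclidean distances, and reproducibility needed a median replicate Pearson correlation above the 95th percentile of non-replicates. Both were required for phenotypic activity.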

A549-GM130-SQSTM1 [2] = assay: as above
Summary of the method: as §1

A549-TP53BP1-CLTA [3] = assay: as above
Summary of the method: as §1

HepG2-GM130-SQSTM1 [4] = assay: as above
Summary of the method: as §1

HepG2-TUBA1B-RELA [5] = assay: as above
Summary of the method: as §1

A549-ACTB-RAB5A [6] = assay: phenotypically active (imaging signature differs from DMSO and reproducible) at any of 0.3-9 uM (binary (1 = active, 0 = inactive)); higher = active
Summary of the method: as §1

A549-CANX-COX4 = assay: as above
Summary of the method: as §1

A549-GM130-SQSTM1 [7] = assay: as above
Summary of the method: as §1

A549-TP53BP1-CLTA [8] = assay: as above
Summary of the method: as §1

A549-TUBA1B-RELA = assay: as above
Summary of the method: as §1

HepG2-ACTB-RAB5A = assay: as above
Summary of the method: as §1

HepG2-CANX-COX4 = assay: as above
Summary of the method: as §1

HepG2-GM130-SQSTM1 [9] = assay: as above
Summary of the method: as §1

HepG2-TP53BP1-CLTA = assay: as above
Summary of the method: as §1

HepG2-TUBA1B-RELA [10] = assay: as above
Summary of the method: as §1

WPMY1-ACTB-RAB5A = assay: as above
Summary of the method: as §1

WPMY1-CANX-COX4 = assay: as above
Summary of the method: as §1

WPMY1-GM130-SQSTM1 = assay: as above
Summary of the method: as §1

WPMY1-TP53BP1-CLTA = assay: as above
Summary of the method: as §1

WPMY1-TUBA1B-RELA = assay: as above
Summary of the method: as §1

Row | Structure (SMILES) | lowest phenotypically active concentration (A549-ACTB-RAB5A [1]) | lowest phenotypically active concentration (A549-GM130-SQSTM1 [2]) | lowest phenotypically active concentration (A549-TP53BP1-CLTA [3]) | lowest phenotypically active concentration (HepG2-GM130-SQSTM1 [4]) | lowest phenotypically active concentration (HepG2-TUBA1B-RELA [5]) | phenotypically active (A549-ACTB-RAB5A [6]) | phenotypically active (A549-CANX-COX4) | phenotypically active (A549-GM130-SQSTM1 [7]) | phenotypically active (A549-TP53BP1-CLTA [8]) | phenotypically active (A549-TUBA1B-RELA) | phenotypically active (HepG2-ACTB-RAB5A) | phenotypically active (HepG2-CANX-COX4) | phenotypically active (HepG2-GM130-SQSTM1 [9]) | phenotypically active (HepG2-TP53BP1-CLTA) | phenotypically active (HepG2-TUBA1B-RELA [10]) | phenotypically active (WPMY1-ACTB-RAB5A) | phenotypically active (WPMY1-CANX-COX4) | phenotypically active (WPMY1-GM130-SQSTM1) | phenotypically active (WPMY1-TP53BP1-CLTA) | phenotypically active (WPMY1-TUBA1B-RELA)
1 | C[C@]12CC[C@H]3[C@@H](CC[C@]4(O)C[C@@H](O)CC[C@]34C=O)[C@@]1(O)CC[C@@H]2C1=CC(=O)OC1 [Strophanthidin] | ≤ 0.3 µM | ≤ 0.3 µM | ≤ 0.3 µM | 1 µM | ≤ 0.3 µM | 1 (active) | 1 (active) | 1 (active) | 1 (active) | 1 (active) | 1 (active) | 1 (active) | 1 (active) | 1 (active) | 1 (active) | 1 (active) | 1 (active) | 1 (active) | 1 (active) | 1 (active)
2 | COc1cc([C@@H]2c3cc4c(cc3[C@H](O)[C@H]3COC(=O)[C@H]23)OCO4)cc(OC)c1OC [Podophyllotoxin] | ≤ 0.3 µM | ≤ 0.3 µM | ≤ 0.3 µM | ≤ 0.3 µM | ≤ 0.3 µM | 1 (active) | 1 (active) | 1 (active) | 1 (active) | 1 (active) | 1 (active) | 1 (active) | 1 (active) | 1 (active) | 1 (active) | 1 (active) | 1 (active) | 1 (active) | 1 (active) | 1 (active)
3 | CCN1CCN(C(=O)Cc2ccc(Nc3ncc(F)c(Nc4ccc(C(=O)Nc5ccccc5Cl)cc4)n3)cc2)CC1 | 1 µM | 1 µM | 1 µM | 1 µM | ≤ 0.3 µM | 1 (active) | 1 (active) | 1 (active) | 1 (active) | 1 (active) | 1 (active) | 1 (active) | 1 (active) | 1 (active) | 1 (active) | 1 (active) | 0 (inactive) | 0 (inactive) | 1 (active) | 1 (active)
4 | C[C@@]1(CO)[C@H](O)CC[C@@]2(C)[C@H]1CC[C@H]1C[C@@H]3C[C@@]12CC[C@]3(O)CO [Aphidicolin] | ≤ 0.3 µM | ≤ 0.3 µM | ≤ 0.3 µM | ≤ 0.3 µM | ≤ 0.3 µM | 1 (active) | 1 (active) | 1 (active) | 1 (active) | 1 (active) | 1 (active) | 1 (active) | 1 (active) | 1 (active) | 1 (active) | 1 (active) | 1 (active) | 1 (active) | 1 (active) | 1 (active)
5 | O=C1NC(=O)c2c1c1c3ccccc3n3c1c1c2c2ccccc2n1C1CCC3O1 | ≤ 0.3 µM | ≤ 0.3 µM | – | – | – | 1 (active) | 0 (inactive) | 1 (active) | 0 (inactive) | 1 (active) | 0 (inactive) | 0 (inactive) | 0 (inactive) | 1 (active) | 0 (inactive) | 1 (active) | 1 (active) | 1 (active) | 1 (active) | 0 (inactive)
6 | CCn1cnc2c(Nc3cccc(Cl)c3)nc(N[C@H]3CCCC[C@H]3N)nc21 | 1 µM | 1 µM | 1 µM | 1 µM | 1 µM | 1 (active) | 1 (active) | 1 (active) | 1 (active) | 1 (active) | 1 (active) | 1 (active) | 1 (active) | 1 (active) | 1 (active) | 1 (active) | 1 (active) | 1 (active) | 1 (active) | 1 (active)
7 | COc1ccc(N(C(=O)Oc2c(C)cccc2C)c2ccnc(Nc3ccc(N4CCN(C)CC4)cc3)n2)c(OC)c1 | 1 µM | 1 µM | 3 µM | 3 µM | ≤ 0.3 µM | 1 (active) | 1 (active) | 1 (active) | 1 (active) | 1 (active) | 1 (active) | 1 (active) | 1 (active) | 1 (active) | 1 (active) | 1 (active) | 0 (inactive) | 0 (inactive) | 1 (active) | 0 (inactive)
8 | CN1C[C@H](C(=O)N[C@]2(C)O[C@@]3(O)[C@@H]4CCCN4C(=O)[C@H](Cc4ccccc4)N3C2=O)C[C@@H]2c3cccc4[nH]cc(c34)C[C@H]21.CN1C[C@H](C(=O)N[C@]2(C)O[C@@]3(O)[C@@H]4CCCN4C(=O)[C@H](Cc4ccccc4)N3C2=O)C[C@@H]2c3cccc4[nH]cc(c34)C[C@H]21 [dihydroergotamine] | 9 µM | 9 µM | 9 µM | 9 µM | 9 µM | 1 (active) | 0 (inactive) | 1 (active) | 1 (active) | 1 (active) | 1 (active) | 0 (inactive) | 1 (active) | 1 (active) | 1 (active) | 0 (inactive) | 0 (inactive) | 1 (active) | 1 (active) | 0 (inactive)
9 | CC[C@@H](CO)NC(=O)[C@@H]1C=C2c3cccc4c3c(cn4C)C[C@H]2N(C)C1 [methysergide] | – | 9 µM | – | – | – | 0 (inactive) | 0 (inactive) | 1 (active) | 0 (inactive) | 0 (inactive) | 0 (inactive) | 0 (inactive) | 0 (inactive) | 0 (inactive) | 0 (inactive) | 0 (inactive) | 0 (inactive) | 0 (inactive) | 0 (inactive) | 0 (inactive)
10 | CCCCCC[C@H]1C(=O)O[C@H](C)[C@H](NC(=O)c2cccc(NC=O)c2O)C(=O)O[C@@H](C)[C@@H]1OC(=O)CC(C)C [antimycin a] | ≤ 0.3 µM | ≤ 0.3 µM | ≤ 0.3 µM | ≤ 0.3 µM | ≤ 0.3 µM | 1 (active) | 1 (active) | 1 (active) | 1 (active) | 1 (active) | 1 (active) | 1 (active) | 1 (active) | 1 (active) | 1 (active) | 1 (active) | 1 (active) | 1 (active) | 1 (active) | 1 (active)
11 | COc1cc2c(c(OC)c1OC)-c1ccc(OC)c(=O)cc1[C@@H](NC(C)=O)CC2 [colchicine] | ≤ 0.3 µM | ≤ 0.3 µM | ≤ 0.3 µM | ≤ 0.3 µM | ≤ 0.3 µM | 1 (active) | 1 (active) | 1 (active) | 1 (active) | 1 (active) | 1 (active) | 1 (active) | 1 (active) | 1 (active) | 1 (active) | 1 (active) | 1 (active) | 1 (active) | 1 (active) | 1 (active)
12 | CN1CCC2=C[C@H](O)[C@H]3OC(=O)c4cc5c(cc4[C@H]3[C@@H]21)OCO5 [Hippeastrine hydrobromide] | 9 µM | – | – | – | – | 1 (active) | 0 (inactive) | 0 (inactive) | 0 (inactive) | 0 (inactive) | 0 (inactive) | 1 (active) | 0 (inactive) | 0 (inactive) | 0 (inactive) | 0 (inactive) | 0 (inactive) | 0 (inactive) | 0 (inactive) | 0 (inactive)
13 | CC(C)(O)[C@H]1O[C@H]2CC[C@@]3(C)[C@@](O)(CC[C@H]4Cc5c([nH]c6ccccc56)[C@@]43C)C2=CC1=O [paxilline] | 9 µM | – | – | – | – | 1 (active) | 0 (inactive) | 0 (inactive) | 0 (inactive) | 0 (inactive) | 1 (active) | 0 (inactive) | 0 (inactive) | 1 (active) | 0 (inactive) | 0 (inactive) | 0 (inactive) | 1 (active) | 1 (active) | 0 (inactive)
14 | CC[C@H]1CN2CC[C@H]1C[C@@H]2[C@@H](O)c1ccnc2ccc(OC)cc12 [Hydroquinidine HCl] | 9 µM | – | – | 9 µM | – | 1 (active) | 0 (inactive) | 0 (inactive) | 0 (inactive) | 1 (active) | 0 (inactive) | 1 (active) | 1 (active) | 0 (inactive) | 0 (inactive) | 1 (active) | 1 (active) | 0 (inactive) | 0 (inactive) | 1 (active)
15 | Cc1c(C(=O)Nc2cccc(C(F)(F)F)c2)cc(-c2ccccc2)n1CCCN1CCOCC1 | 9 µM | 9 µM | – | – | – | 1 (active) | 0 (inactive) | 1 (active) | 0 (inactive) | 0 (inactive) | 0 (inactive) | 0 (inactive) | 0 (inactive) | 0 (inactive) | 0 (inactive) | 0 (inactive) | 0 (inactive) | 0 (inactive) | 0 (inactive) | 0 (inactive)
16 | C[C@H](CCC(=O)O)C[C@H](C)C[C@H](C)C(=O)/C=C(\O)[C@H](C)C[C@H](C)C/C=C/[C@@H](C)[C@@H](O)[C@@H](C)[C@@H](O)C[C@@H]1CC[C@@](C)([C@H]2CC[C@@](C)([C@@H](C)O)O2)O1 [Ionomycin free acid] | – | – | – | – | 9 µM | 0 (inactive) | 1 (active) | 0 (inactive) | 0 (inactive) | 0 (inactive) | 0 (inactive) | 1 (active) | 0 (inactive) | 0 (inactive) | 1 (active) | 1 (active) | 1 (active) | 1 (active) | 1 (active) | 0 (inactive)
17 | O=C(Nc1ccncc1)C(=O)c1cn(Cc2ccc(Cl)cc2)c2ccccc12 [Indibulin] | ≤ 0.3 µM | ≤ 0.3 µM | 3 µM | ≤ 0.3 µM | 1 µM | 1 (active) | 0 (inactive) | 1 (active) | 1 (active) | 1 (active) | 1 (active) | 1 (active) | 1 (active) | 1 (active) | 1 (active) | 1 (active) | 1 (active) | 1 (active) | 1 (active) | 1 (active)
